Test results from the supplement of paper PMC11417369.
± gives the standard deviation of the averaged measurements. In all, about 25,000 sequences were measured (“ln(normalized median fluorescence intensity)”: median about 8.6, highest 2% from about 10 on). The sample holds the highest values, similar sequences and a random draw of the others, so the mix is not that of the screen.

Tested on: PfAP2-EXP AP2 domain (GST-tagged)
Test: gcPBM binding intensity (ln(normalized median fluorescence intensity)); higher = stronger DNA binding
Outline: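 Binding intensity is the highest Masliner-normalised natural-log median intensity over replicate spots in either probe orientation. To obtain it, GST-tagged P. falciparum DNA-binding domains made in E. coli were incubated for 1 h on an Agilent 4 × 180k array of primer-extended double-stranded 36-bp intergenic genomic probes plus negative controls. Detection used Alexa488 anti-GST antibody with scanning at 488 nm.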

Question: Which “gcPBM binding intensity (ln)” value does the source give for “AATAAAATAAGAAGCACACAAATATTATATATAAAA [CACACA_site3980]” here?
Answer: 8.78 ± 0.42

Question: Which “gcPBM binding intensity (ln)” value does the source give for “AATATAAACACAAACACACACATATAGATTTATATA [CACACA_site6263]” here?
Answer: 8.55 ± 0.38

Question: With “TGATATTATATATATACACACATGTATGTATTTATA [CACACA_site4874]” as the sequence, how does the “gcPBM binding intensity (ln)” value read?
Answer: 8.32 ± 0.42

Question: For “ACTAATAAAGGTGTAATACACACTATAAAAAGGAAT [CACACA_site1124]”, which “gcPBM binding intensity (ln)” value is on record?
Answer: 8.88 ± 0.57

Question: “ATTTATTATATATACACACATACATATATATATATA [CACACA_site2159]” was tested. Which “gcPBM binding intensity (ln)” value did it give?
Answer: 9.91 ± 0.42

Question: How did the “gcPBM binding intensity (ln)” value turn out when “ACATACATATATATACGTACATATATATTTATATAT [XGTACX_site5799]” was run?
Answer: 8.75 ± 0.34

Question: How did the “gcPBM binding intensity (ln)” value turn out when “TTTTTTTTTATATTTAGTACATATATATTATTATAT [XGTACX_site3334]” was run?
Answer: 8.39 ± 0.31

Question: For “ATATATATATATATATGTACTCATATTTTATTATTT [XGTACX_site898]”, which “gcPBM binding intensity (ln)” value is on record?
Answer: 10.1 ± 0.3

Question: “ATATAAATATAAATATATATGTATAAATATAAATAT [CACACA_negctrl_site247]” was tested. Which “gcPBM binding intensity (ln)” value did it give?
Answer: 8.25 ± 0.47

Question: For “ATATATATGTATATATGTACATATATGTATATATAT [XGTACX_site4772]”, which “gcPBM binding intensity (ln)” value is on record?
Answer: 8.66 ± 0.17

Question: With TAAATTAATAAACAAGTGCATATATATATATATATA as the sequence, how does the “gcPBM binding intensity (ln)” value read?
Answer: 10.2 ± 0.38

Question: With “TTAAAAAGAAAGTTCACACACATATATATGACGGAA [CACACA_site2602]” as the sequence, how does the “gcPBM binding intensity (ln)” value read?
Answer: 8.93 ± 0.45

Question: With “TATAATTGTCTTCACACACACATATATATATATATA [CACACA_site2743]” as the sequence, how does the “gcPBM binding intensity (ln)” value read?
Answer: 10.2 ± 0.29

Question: For “GTTGTAAAAAGAAAATGTACGTAATAAATATATATA [XGTACX_site3081]”, which “gcPBM binding intensity (ln)” value is on record?
Answer: 8.93 ± 0.38

Question: For “TATATATATAAATACACACACACAAAAAAAAAAAAA [CACACA_site4930]”, which “gcPBM binding intensity (ln)” value is on record?
Answer: 8.6 ± 0.34

Question: Which “gcPBM binding intensity (ln)” value does the source give for “ACAAATAAGTTTTATACACACATATAAGTAAATACA [CACACA_site4157]” here?
Answer: 8.57 ± 0.29

Question: “TTTATATTGTTTTATTGTACATATATATTTATACAT [XGTACX_site6821]” was tested. Which “gcPBM binding intensity (ln)” value did it give?
Answer: 8.81 ± 0.4

Question: With “AAAATTGTTATTTTATGTACTTATATTTATTTATTT [XGTACX_site3478]” as the sequence, how does the “gcPBM binding intensity (ln)” value read?
Answer: 8.53 ± 0.27

Question: With “TTTTTTTTTTTTTTTTTTTTTTTATGTTCTTAAAAA [GTGCAC_negctrl_site62]” as the sequence, how does the “gcPBM binding intensity (ln)” value read?
Answer: 8.02 ± 0.67

Question: How did the “gcPBM binding intensity (ln)” value turn out when “TAACAAGGTTTATATGCATGCAAACATAACCAAAAA [TGCATGCA_site824]” was run?
Answer: 9.96 ± 0.23

Question: How did the “gcPBM binding intensity (ln)” value turn out when “ATTTAGAAATATATTTGTACATATATATATATATAT [XGTACX_site7129]” was run?
Answer: 10.2 ± 0.35

Question: How did the “gcPBM binding intensity (ln)” value turn out when “ATTTTGTTATGAAACACACACATATAAATATAAATA [CACACA_site7679]” was run?
Answer: 8.51 ± 0.3

Question: How did the “gcPBM binding intensity (ln)” value turn out when “TTATAATAAATATATAAAAAAAAAAAAAAAAAAAAA [CACACA_negctrl_site1639]” was run?
Answer: 7.97 ± 0.23

Question: For “ATATATATAATAAGTGGTACAAGTTATTCATTAAAT [XGTACX_site7063]”, which “gcPBM binding intensity (ln)” value is on record?
Answer: 8.64 ± 0.3

Question: “TTTAATTAAAATATATGTACATATATATATATATAT [XGTACX_site4517]” was tested. Which “gcPBM binding intensity (ln)” value did it give?
Answer: 10.4

Question: How did the “gcPBM binding intensity (ln)” value turn out when “TCCTTATTTCATATTTTTAAATAATACAAAAAAAAA [CACACA_negctrl_site773]” was run?
Answer: 8.06 ± 0.38

Question: “AACTTATTAAGCCCTCCACATTTCTCTACTACAACT [CACACA_negctrl_site1552]” was tested. Which “gcPBM binding intensity (ln)” value did it give?
Answer: 8.61 ± 0.43
